Compounds without any hit were thinned out: in the full panel of roughly 83,000, 20% have a hit.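 96-well plates, one dose, 48 hours. Percent growth reported; active if below 10.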 Activity calls are given as the source filed them.
Legend:
Assay in all cases: NCI-60 one-dose screen, 48 h (100 = growth as untreated, 0 = no growth, -100 = all killed)
Settings in all cases: 10 µM unless noted
HCT-15 colon = system: HCT-15 colon
HT29 colon = system: HT29 colon
SNB-75 CNS = system: SNB-75 CNS
SNB-19 CNS = system: SNB-19 CNS
U251 CNS = system: U251 CNS
SK-MEL-5 melanoma = system: SK-MEL-5 melanoma
UACC-62 melanoma = system: UACC-62 melanoma
LOX IMVI melanoma = system: LOX IMVI melanoma
SK-MEL-28 melanoma = system: SK-MEL-28 melanoma
SK-MEL-2 melanoma = system: SK-MEL-2 melanoma
EKVX NSCLC = system: EKVX NSCLC
SN12C renal = system: SN12C renal
UO-31 renal = system: UO-31 renal
TK-10 renal = system: TK-10 renal
ACHN renal = system: ACHN renal
A498 renal = system: A498 renal
CCRF-CEM leukemia = system: CCRF-CEM leukemia
MOLT-4 leukemia = system: MOLT-4 leukemia
CAKI-1 renal = system: CAKI-1 renal

Measured: growth

Oc1cccc(-c2nc(N3CCOCC3)c3c4c(sc3n2)CCCC4)c1
inactive: HCT-15 colon 49.1% | HT29 colon 94.7% | SNB-19 CNS 62.3% | U251 CNS 52.7% | SK-MEL-5 melanoma 46.6% | UACC-62 melanoma 43.8% | LOX IMVI melanoma 50% | SK-MEL-28 melanoma 57.8% | SK-MEL-2 melanoma 71.3% | EKVX NSCLC 34.4% | SN12C renal 38.8% | UO-31 renal 13.1% | TK-10 renal 70.6% | ACHN renal 38.3% | A498 renal 114% | CCRF-CEM leukemia 60.5% | MOLT-4 leukemia 24%
active: SNB-75 CNS 7.14%

CC(=O)OCCC/C(=C/c1cc2ccccc2c2ccccc12)[N+](=O)[O-]
active: HCT-15 colon -81.8% | HT29 colon -44.7% | SNB-75 CNS -93.6% | SNB-19 CNS -91.1% | U251 CNS -95.4% | SK-MEL-5 melanoma -100% | UACC-62 melanoma -90.2% | LOX IMVI melanoma -70.6% | SK-MEL-28 melanoma -99.5% | SK-MEL-2 melanoma -80.8% | EKVX NSCLC -31.7% | SN12C renal -88.9% | UO-31 renal -97% | TK-10 renal -72.2% | A498 renal -80.1% | CCRF-CEM leukemia -36.1% | MOLT-4 leukemia -28.7%

COc1cc(C(=O)/C=C/c2cccnc2Nc2ccc(Cl)cc2)cc(OC)c1OC
active: HCT-15 colon -45.9% | HT29 colon -55.1% | SNB-75 CNS -74.7% | SNB-19 CNS -80.5% | U251 CNS -95.3% | SK-MEL-5 melanoma -86.8% | UACC-62 melanoma -67% | LOX IMVI melanoma -65.5% | SK-MEL-28 melanoma -80.4% | SK-MEL-2 melanoma -65% | SN12C renal -58.7% | UO-31 renal -99.3% | TK-10 renal -68.5% | ACHN renal -97.1% | CAKI-1 renal -6.13% | CCRF-CEM leukemia -10.8% | MOLT-4 leukemia -6.63%
inactive: EKVX NSCLC 23.7%

O=C(Cc1ccccc1Nc1c(Cl)cccc1Cl)NN1C(=O)/C(=C/c2ccc(Br)cc2)SC1=S
inactive: HCT-15 colon 104% | HT29 colon 109% | SNB-75 CNS 86.4% | SNB-19 CNS 105% | U251 CNS 102% | SK-MEL-5 melanoma 98.6% | UACC-62 melanoma 101% | LOX IMVI melanoma 97.5% | SK-MEL-28 melanoma 105% | SK-MEL-2 melanoma 99.9% | EKVX NSCLC 98.5% | SN12C renal 100% | UO-31 renal 90.9% | TK-10 renal 107% | ACHN renal 104% | A498 renal 107% | CCRF-CEM leukemia 107% | MOLT-4 leukemia 107%

CC1SC(c2ccc(N(C)C)cc2)N(NC(=O)C(O)(c2ccccc2)c2ccccc2)C1=O (centres undefined)
inactive: HCT-15 colon 83.8% | HT29 colon 93.8% | SNB-75 CNS 96.6% | SNB-19 CNS 110% | U251 CNS 91.4% | SK-MEL-5 melanoma 98.8% | UACC-62 melanoma 79.9% | LOX IMVI melanoma 87.7% | SK-MEL-28 melanoma 111% | SK-MEL-2 melanoma 104% | EKVX NSCLC 93.5% | SN12C renal 110% | UO-31 renal 47.7% | TK-10 renal 89.4% | ACHN renal 94% | A498 renal 101% | CCRF-CEM leukemia 65.1% | MOLT-4 leukemia 72%

CCc1c(Nc2ccccc2C)nc(N)[nH]c1=O
inactive: HCT-15 colon 98.4% | HT29 colon 110% | SNB-75 CNS 92.9% | SNB-19 CNS 110% | U251 CNS 120% | SK-MEL-5 melanoma 107% | UACC-62 melanoma 110% | LOX IMVI melanoma 107% | SK-MEL-28 melanoma 112% | SK-MEL-2 melanoma 109% | EKVX NSCLC 94.5% | SN12C renal 100% | TK-10 renal 105% | ACHN renal 106% | CAKI-1 renal 90.9% | CCRF-CEM leukemia 100% | MOLT-4 leukemia 99.4%

Cc1ccc(C(SCC(N)C(=O)O)(c2ccccc2)c2ccc(C)cc2)cc1 (centres undefined)
active: HT29 colon 1.66% | U251 CNS 7.96% | SK-MEL-2 melanoma -24.4% | CCRF-CEM leukemia 6.28%
inactive: HCT-15 colon 20.1% | SNB-75 CNS 16.8% | SNB-19 CNS 36.5% | SK-MEL-5 melanoma 16.7% | UACC-62 melanoma 13.6% | LOX IMVI melanoma 41.7% | SK-MEL-28 melanoma 30% | EKVX NSCLC 43.1% | SN12C renal 29.9% | UO-31 renal 38.6% | TK-10 renal 60.7% | ACHN renal 56.3% | A498 renal 29% | MOLT-4 leukemia 13.8%

Cc1cc2nc3[nH]c4ccccc4c3nc2cc1C
inactive: HCT-15 colon 80.3% | HT29 colon 95.1% | SNB-75 CNS 51.2% | SNB-19 CNS 89.7% | U251 CNS 58.1% | SK-MEL-5 melanoma 88.9% | UACC-62 melanoma 90.3% | LOX IMVI melanoma 64.1% | SK-MEL-28 melanoma 90% | SK-MEL-2 melanoma 104% | EKVX NSCLC 79.3% | SN12C renal 83.4% | UO-31 renal 68.4% | TK-10 renal 107% | ACHN renal 91.9% | A498 renal 121% | CCRF-CEM leukemia 76.2% | MOLT-4 leukemia 89.7%

Nc1ccn(-c2ccc(Br)cc2)c(=O)n1
active: CCRF-CEM leukemia -23.5%
inactive: HCT-15 colon 119% | HT29 colon 125% | SNB-75 CNS 76.7% | SNB-19 CNS 140% | U251 CNS 104% | SK-MEL-5 melanoma 119% | UACC-62 melanoma 106% | LOX IMVI melanoma 105% | SK-MEL-28 melanoma 137% | SK-MEL-2 melanoma 87.9% | EKVX NSCLC 95.8% | SN12C renal 115% | TK-10 renal 113% | ACHN renal 111% | CAKI-1 renal 87.2% | A498 renal 99.5% | MOLT-4 leukemia 107%

O=C1/C(=C/c2ccccc2)SC(=S)N1CCc1ccc(O)cc1
inactive: HCT-15 colon 100% | HT29 colon 102% | SNB-75 CNS 81.1% | SNB-19 CNS 90.4% | U251 CNS 97.3% | SK-MEL-5 melanoma 97% | UACC-62 melanoma 77% | LOX IMVI melanoma 89.2% | SK-MEL-28 melanoma 103% | SK-MEL-2 melanoma 101% | EKVX NSCLC 91.9% | SN12C renal 91.3% | UO-31 renal 65% | TK-10 renal 99.9% | ACHN renal 93.9% | A498 renal 92.1% | CCRF-CEM leukemia 74.2% | MOLT-4 leukemia 88.6%

O=C(/C=C/c1ccc(C(F)(F)F)cc1)Nc1ccc(C=C2c3ccccc3C(=O)c3ccccc32)cc1
inactive: HCT-15 colon 47.4% | HT29 colon 46.5% | SNB-75 CNS 46.6% | SNB-19 CNS 66.5% | U251 CNS 33.8% | SK-MEL-5 melanoma 44.7% | UACC-62 melanoma 52.2% | LOX IMVI melanoma 76.7% | SK-MEL-28 melanoma 60.2% | SK-MEL-2 melanoma 25.5% | EKVX NSCLC 53.6% | SN12C renal 89.6% | UO-31 renal 72.6% | TK-10 renal 70.2% | ACHN renal 74.8% | CAKI-1 renal 56.2% | CCRF-CEM leukemia 32.6% | MOLT-4 leukemia 47.5%

O=C(CN(C(=O)Cn1c(=O)n2nnnc2c2ccccc21)c1ccccc1C(F)(F)F)Nc1ccc(C(F)(F)F)cc1
inactive: HCT-15 colon 102% | HT29 colon 110% | SNB-75 CNS 91% | SNB-19 CNS 95.6% | U251 CNS 99.1% | SK-MEL-5 melanoma 102% | UACC-62 melanoma 101% | LOX IMVI melanoma 98.9% | SK-MEL-28 melanoma 108% | SK-MEL-2 melanoma 105% | EKVX NSCLC 101% | SN12C renal 100% | UO-31 renal 81.1% | TK-10 renal 111% | ACHN renal 102% | A498 renal 116% | CCRF-CEM leukemia 107% | MOLT-4 leukemia 104%

O=C(O)c1ccc(NC(=O)c2ccc(-c3cccc([N+](=O)[O-])c3)o2)cc1
inactive: HCT-15 colon 99.2% | HT29 colon 104% | SNB-75 CNS 88% | SNB-19 CNS 92% | U251 CNS 96.8% | SK-MEL-5 melanoma 101% | UACC-62 melanoma 98.4% | LOX IMVI melanoma 95.3% | SK-MEL-28 melanoma 107% | SK-MEL-2 melanoma 102% | EKVX NSCLC 93.6% | SN12C renal 93.2% | UO-31 renal 77.8% | TK-10 renal 102% | CAKI-1 renal 88% | A498 renal 110% | CCRF-CEM leukemia 106% | MOLT-4 leukemia 109%

Cn1cc(C(=O)c2nc(-c3c[nH]c4ccc(F)cc34)no2)c2cc(F)ccc21
inactive: HCT-15 colon 68.6% | HT29 colon 101% | SNB-75 CNS 79.8% | SNB-19 CNS 101% | U251 CNS 100% | SK-MEL-5 melanoma 92.8% | UACC-62 melanoma 81.7% | LOX IMVI melanoma 95.2% | SK-MEL-28 melanoma 103% | SK-MEL-2 melanoma 98.1% | EKVX NSCLC 89.8% | SN12C renal 95.1% | UO-31 renal 69.5% | TK-10 renal 113% | ACHN renal 96.1% | A498 renal 112% | CCRF-CEM leukemia 91.7% | MOLT-4 leukemia 95.2%

Cc1cc2nc(NC(=O)CN3CCN(CCN4C(=O)c5cccc6cccc(c56)C4=O)CC3)sc2cc1C
inactive: HCT-15 colon 81.1% | HT29 colon 51.8% | SNB-75 CNS 77.8% | SNB-19 CNS 75.3% | U251 CNS 73.2% | SK-MEL-5 melanoma 77% | UACC-62 melanoma 83.8% | LOX IMVI melanoma 77.9% | SK-MEL-28 melanoma 106% | SK-MEL-2 melanoma 107% | EKVX NSCLC 82.1% | SN12C renal 72.9% | UO-31 renal 68% | TK-10 renal 95% | ACHN renal 85.1% | CAKI-1 renal 88% | CCRF-CEM leukemia 71.5% | MOLT-4 leukemia 45%

NC(N)=N/N=C(/c1ccccc1)c1ccc(F)cc1
active: HT29 colon -1.2% | U251 CNS 4.79% | SK-MEL-5 melanoma -18.7% | UACC-62 melanoma 4.05% | SK-MEL-2 melanoma -15.1% | UO-31 renal -8.69% | A498 renal -16.6% | CCRF-CEM leukemia -14.3% | MOLT-4 leukemia -10.1%
inactive: HCT-15 colon 10.3% | SNB-75 CNS 18% | SNB-19 CNS 26.8% | LOX IMVI melanoma 18.6% | SK-MEL-28 melanoma 35.1% | EKVX NSCLC 35.1% | SN12C renal 17.2% | TK-10 renal 50.5% | ACHN renal 29.3%

COc1ccc(C(=O)COc2ccc(/C=C3\COc4ccc(OC)cc4C3=O)cc2)cc1
active: CCRF-CEM leukemia 7.46%
inactive: HCT-15 colon 77.5% | HT29 colon 93% | SNB-75 CNS 91.7% | SNB-19 CNS 101% | U251 CNS 84.3% | SK-MEL-5 melanoma 74.2% | UACC-62 melanoma 85.1% | LOX IMVI melanoma 80.7% | SK-MEL-28 melanoma 94.5% | SK-MEL-2 melanoma 68.1% | EKVX NSCLC 103% | SN12C renal 100% | TK-10 renal 105% | ACHN renal 99.8% | CAKI-1 renal 99.1% | A498 renal 100% | MOLT-4 leukemia 55.5%
